Screening data deposited in PubChem by National Center for Advancing Translational Sciences (NCATS).
Rab9 promoter act – Rab9 promoter activation; AID 485297; 2.8% of 320,000 active; Huh7 Rab9 promoter-luciferase reporter, luminescence, 24 h; Potency, µM (series often up to 9.22 µM), inactives show at the top dose activation, negative = inhibition, most hits filed as activators; further: % of control where 0% means no effect; nearly all actives have a fitted effect of over 60% in size
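Rab9 promoter-driven luciferase in stably transfected Huh7 cells; 1500 cells/well rested 2 h, exposed to compound in DMSO for 24 h at 37 °C, 5% CO2. Luminescence read 10 min after adding luciferase reagent at ambient temperature.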
ELG1 genotoxic – induces genotoxicity in HEK293T cells with luciferase-tagged ELG1. HEK293T ELG1-luciferase reporter, luminescence, 16 h. Potency, µM (highest dose often 46 µM), for inactives: at the highest dose activity change, positive = activation, actives largely listed as activators. 1.3% of 330,000 active. AID 504466; further: % of control where 0% means no effect; nearly all actives have a fitted effect of over 60% in size
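Quantitative HTS format in 1536-well plates. HEK293T ELG1-luciferase reporter cells receive test compound and are incubated 16 hr at 37 °C, 5% CO2; ONE-Glo added, 30 min room temperature, then luminescence read.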
NPC1 prom act – NPC1 promoter activation. 2.4% of 320,000 active. Huh7 NPC1 promoter luciferase reporter, 24 h. Potency, µM (titrated, usually from 9.22 µM), without a hit: at the highest dose activation, hits mostly activators; further: % of control where 0% means no effect; nearly all actives have a fitted effect of over 60% in size
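Luminescence read-out of NPC1 promoter-driven luciferase in stably transfected Huh7 cells; compounds delivered in DMSO and left 24 h at 37C, 5% CO2, qHTS titration format.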
ELG1 repair inh – inhibitors of ELG1-dependent DNA repair in HEK293T cells. Potency, µM (top dose mostly 46.1 µM), for inactives: at the highest dose activity change, negative = inhibition, usual class: inhibitors. 2.3% of 330,000 active. HEK293T ELG1-luciferase reporter, luminescence, 16 h; DNA damage induced by 5-fluorouridine; further: on the % scale 0 is the no-effect control and ±100 the full control effect; nearly all actives have a fitted effect of over 55% in size
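In this reporter screen, reduction of luminescence relative to DMSO vehicle indicated activity. Compounds and 5-fluorouridine were added together to 2,000 cells per well, incubated for 16 hr at 37 °C, then developed with ONE-Glo.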
FLuc counter – firefly luciferase modulation, counter-screen for miR-21 project | AID 588342 | 6.9% of 360,000 active | Potency, µM (top dose mostly 57.5 µM), without a hit: at the highest dose activity change, negative = inhibition, actives largely listed as inhibitors | purified FLuc, Km substrates, luminescence inhibition | P08659;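 further: plate controls were vehicle for no effect and reference inhibitor for full effect; nearly all actives have a fitted effect of over 55% in size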
Target sequence (P08659 whole entry, looked up): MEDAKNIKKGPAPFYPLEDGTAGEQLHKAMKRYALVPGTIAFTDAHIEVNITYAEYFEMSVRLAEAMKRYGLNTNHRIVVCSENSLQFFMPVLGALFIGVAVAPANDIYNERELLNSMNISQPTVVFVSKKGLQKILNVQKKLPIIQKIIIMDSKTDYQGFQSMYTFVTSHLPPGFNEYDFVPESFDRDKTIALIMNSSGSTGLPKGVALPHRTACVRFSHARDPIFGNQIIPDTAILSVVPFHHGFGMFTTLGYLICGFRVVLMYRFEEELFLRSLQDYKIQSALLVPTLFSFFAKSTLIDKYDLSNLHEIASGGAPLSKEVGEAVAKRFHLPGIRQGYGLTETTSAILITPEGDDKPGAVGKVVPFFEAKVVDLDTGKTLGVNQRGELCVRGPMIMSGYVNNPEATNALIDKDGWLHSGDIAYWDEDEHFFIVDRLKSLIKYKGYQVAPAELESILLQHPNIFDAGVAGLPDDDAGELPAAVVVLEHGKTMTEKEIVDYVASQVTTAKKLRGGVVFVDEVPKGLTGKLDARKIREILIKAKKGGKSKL
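Biochemical qHTS of compounds, final roughly 60 µM downward over six points, against 10 nM purified firefly luciferase using Km concentrations of substrates (10 uM D-luciferin, 10 uM ATP) in Tris acetate pH 7.5 buffer; luminescence output.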
SMN2 splice up – SMN2 splice variant enhancement. 2.8% of 210,000 active. HEK293 SMN2-luciferase splicing reporter, luminescence, 30-36 h. Potency, µM (top dose mostly 46.1 µM), without a hit: top-dose activity change, positive = activation, most hits filed as activators; further: % of control where 0% means no effect; nearly all actives have a fitted effect of over 55% in size
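HEK293 cells carry an SMN2 minigene-luciferase reporter in which exon 7 inclusion puts luciferase in frame. Cells were seeded at 2000 cells/well, attached for 10-12 hours, then exposed to compounds for 30-36 hours at 37C before ONE-Glo luminescence.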
Starred values were filed as active, the others as inactive; u = inconclusive; x = not tested or not shown; [ ] = another dose, or the depositor's remark. This is a sample that favours compounds with a hit; in the whole collection about 9.2% have one here. The call rests on the fitted dose curve; in most records, active means well fitted curve in the direction sought with a large enough effect; inconclusive means small, poorly fitted or top-dose-only effect, or another doubt; inactive means no such curve, though single readings can be large; an effect the other way counts as inactive or inconclusive. Potency means the concentration at half of the fitted maximal effect.

SMILES	Rab9 promoter act	ELG1 genotoxic	NPC1 prom act	ELG1 repair inh	FLuc counter	SMN2 splice up
C=C(C)[C@@H]1CC[C@]2(C(=O)O)CC[C@]3(C)[C@H](CCC4[C@@]5(C)CC[C@H](O)C(C)(C)[C@@H]5CC[C@]43C)[C@@H]12 (stereo not given in full)	x	x	x	x	x	7.5%
C=CCNC(=O)/C(C#N)=C/c1ccc2c(c1)OCCO2	6.9%	13.1%	0.3%	u	12µM*	-5.5%
CC(=O)Nc1ccc(S(=O)(=O)N/N=C/c2ccc(C)s2)cc1	u	u	16.9%	u	10.7µM*	u
Cc1cccc(C)c1OCc1cc(C(=O)N2CCCCCCC2)no1	22.7%	3.6%	15.1%	u	u	x
O=C(Nc1ncccc1O)c1ccc(Oc2ccccc2)cc1	2.82µM*	9.2µM*	1.78µM*	u	6.75µM*	x
O=C(c1ccc(-c2cccc(Cl)c2Cl)o1)N1CCOCC1	1.26µM*	u	u	u	u	11.2µM*
Cc1ccc(C(=O)Nc2nnc(C3CCCCC3)s2)o1	3.98µM*	3.66µM*	1.78µM*	u	9.53µM*	11.2µM*
COc1cc2ccccc2cc1C(=O)Nc1ccc(O)cc1	2µM*	10.3µM*	1.41µM*	u	1.07µM*	x
Cc1noc(C)c1-c1nnc(-c2ccc(C(F)(F)F)cc2)o1	12.1%	6.8%	4.0%	u	-5.8%	x
Cc1ccc(C)c(C(=O)COC(=O)C(C)N2C(=O)C3C4CCC(C4)C3C2=O)c1 (stereo not given)	-0.4%	1.7%	-1.0%	-1.2%	u	x
O=C(N/N=C/c1ccc2cccnc2c1)c1ccco1	0.891µM*	2.06µM*	1.41µM*	u	6.01µM*	x
CCOc1ccc2nc(N3CCCC(C(=O)NCCc4ccc(SC)cc4)C3)sc2c1 (stereo not given)	x	x	x	x	-19.7%	20µM*
Cc1cccc(NC(=O)c2ccc(CNS(=O)(=O)c3ccc4c(c3)C(C)(C)C(=O)N4C)cc2)c1	x	x	x	x	-11.0%	x
O=C1N=C(N2CCOCC2)S/C1=C\c1ccc(-c2ccccc2Cl)o1	-7.2%	-3.3%	-3.7%	u	1.0%	-16.7%
Cc1ccc(C(=O)Nc2cc3c(cc2Cl)OCCCO3)cc1	2µM*	u	1.78µM*	u	7.57µM*	11.2µM*
CC(=O)Nc1ccc(NC(=O)C2CCCN2C(=O)Nc2ccc(F)c([N+](=O)[O-])c2)cc1 (stereo not given)	1.1%	-5.0%	-1.2%	-17.6%	-1.1%	1.2%
O=C(Nc1cn(-c2ccccc2)nc1-c1cccs1)c1ccco1	-6.6%	0.4%	12.6%	-3.4%	16.9µM*	2.1%
Cn1cnnc1Sc1ccc(C(F)(F)F)cc1[N+](=O)[O-]	-4.2%	-17.0%	-2.0%	8.2µM*	-6.7%	23.3%
COc1ccc(OC)c(N(CC(=O)NN=C2CCN(C)CC2)S(=O)(=O)c2ccccc2)c1	9.7%	3.8%	0.1%	-4.2%	0.2%	x
Cc1onc(-c2ccccc2)c1C(=O)OCC(=O)Nc1ccc(Cl)cc1	-9.3%	-7.1%	3.1%	u	x	x
Cc1ccc(C(=O)Nc2ccc(C(=O)N/N=C/c3ccc(C)o3)cc2)cc1	27.7%	0.3%	14.5%	u	u	x
O=C(Nc1nc2ccccc2s1)c1cccc(N2C(=O)CCC2=O)c1	4.5%	-7.4%	-5.3%	7.4%	-0.5%	x
COC(=O)C1=C(C(=O)OC)[C@@H]2N(Cc3ccccc3)c3ccccc3[C@@]23C[C@@H](C(=O)OC)N(S(=O)(=O)c2ccc(C#N)cc2)C3=N1	x	x	x	x	x	1.1%[9.22 µM]
CN(Cc1cccc(-n2cccn2)c1)C(=O)CCc1nnc(C2CCCCC2)o1	u	10.1%	11.5%	u	16.9µM*	x
O=C(NCCCN1CCN(c2ccccc2F)CC1)c1cc2c(s1)-c1ccccc1OC2	x	x	x	x	-14.8%	-16.0%
SMILES	Rab9 promoter act	ELG1 genotoxic	NPC1 prom act	ELG1 repair inh	FLuc counter	SMN2 splice up
CCOC(=O)C1CCN(S(=O)(=O)c2ccc(N3CCCCS3(=O)=O)cc2)CC1	x	x	x	x	-2.0%	x
NCCC[C@@H](CC(=O)N[C@@H]1CCNC[C@H]1C(=O)N[C@H](CC(=O)N[C@@H](CCC(=O)O)CC(=O)O)Cc1c[nH]c2ccccc12)NC(=O)C[C@H](CO)NC(=O)[C@@H]1CCCC[C@H]1N	x	x	x	x	x	15.4%
COc1ccc(/C=C/C(=O)Nc2cccc(S(=O)(=O)NC3=NCCCCC3)c2)c(OC)c1	1.9%	-6.6%	3.5%	u	6.01µM*	x
Cc1ccc(-c2nc3ncccc3o2)cc1N	3.55µM*	u	3.98µM*	u	15.1µM*	x
CCn1cc(C(=O)NCc2ccco2)c(=O)c2cc(S(=O)(=O)N3CCCCCC3)ccc21	-1.7%	-7.4%	-4.9%	4.61µM*	-12.6%	-15.0%
CCCCc1ncc(CN2CCC(n3nccc3NC(=O)c3ccccc3Cl)CC2)[nH]1	0.1%	-6.5%	0.2%	10.3µM*	0.7%	x
O=C(Cc1cccs1)Nc1nc(-c2ccccc2)cs1	1.1%	9.6%	13.5%	-12.7%	15.1µM*	-30.7%
CC(=O)N1N=C(c2cccnc2)OC1c1ccc(C(C)C)cc1 (stereo not given)	-8.2%	10.1%	-2.0%	24.4%	u	10.4%
O=S(=O)(c1ccc(F)cc1)N1CCC(Oc2cccc(C(F)(F)F)c2)CC1	x	x	x	x	-2.2%	-12.5%
COc1ccc(-c2nnc(NC(=O)c3ccco3)s2)cc1	0.794µM*	u	3.55µM*	u	1.51µM*	x
O=C(/C=C/c1cccs1)Nc1cccnc1	2.82µM*	u	u	u	5.36µM*	17.8µM*
CCN(CCCNC(=O)CNC(=O)c1nn(-c2ccc(OC)c(OC)c2)c(=O)c2ccccc12)c1ccccc1	-3.1%	-9.4%	1.2%	10.3µM*	-1.1%	x
CCOc1ccc(NC(=O)Cn2nnc(-c3ccc(C(N)=O)cc3)n2)cc1S(=O)(=O)N1CCCC1	13.1%	25.0%	-2.9%	u	6.75µM*	x
NC(=O)c1ccccc1NC(=O)CCn1c(=S)oc2ccccc21	5.3%	-1.3%	1.1%	8.3%	1.9%	x
CO[C@@H]1/C=C\O[C@]2(C)Oc3c(C)c(O)c4c(O)c(cc(O)c4c3C2=O)NC(=O)/C(C)=C\C=C/[C@H](C)[C@@H](O)[C@H](C)[C@H](O)C(C)[C@H](OC(C)=O)[C@@H]1C (stereo not given in full)	x	x	x	x	x	3.7%[9.22 µM]
O=C(Cn1cnc(S(=O)(=O)N2CCCCC2)c1)NCc1ccco1	0.0%	-0.1%	-0.5%	-10.7%	0.2%	x
COc1cccc(NC(=O)c2cccs2)c1	u	16.4µM*	u	u	16.9µM*	12.6µM*
N#Cc1ccc(NCC(=O)Nc2ccc3c(c2)OCCO3)cc1	0.5%	0.4%	-3.8%	7.3%	u	-9.9%
CCOC(=O)c1c(C)c(C(=O)NCc2ccc(Cl)cc2)c(C)n1C	x	x	x	x	-6.4%	-5.6%
CCCC(=O)N1CCN(c2ccc(NC(=S)NC(=O)CC)cc2)CC1	-0.6%	0.4%	-3.6%	-11.2%	1.8%	-11.8%
N#CC1CC(c2ccccc2)=NN1c1ccccc1[N+](=O)[O-] (stereo not given)	3.55µM*	u	u	u	12µM*	22.4µM*
CCSc1nnc(C)c(=O)n1COC(=O)c1ccc(S(=O)(=O)N2CCCC2)cc1	5.3%	0.6%	11.8%	u	0.1%	12.8%
